Inconclusive results are not listed. Active and inactive are the calls of the source. Unless noted, the call rests on the fitted dose curve; in most records, active means well fitted curve in the direction sought with a large enough effect; inconclusive means small, poorly fitted or top-dose-only effect, or another doubt; inactive means no such curve, though single readings can be large; an effect the other way counts as inactive or inconclusive.
Key:
[1] = molecular target: Galactokinase (Homo sapiens) (UniProt P51570); assay: qHTS Validation Assay for Inhibitors of Human Galactokinase (GALK) (AID 493189)
Outline: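 Enzyme activity is inferred from ATP consumption: human GALK phosphorylates galactose (100 uM) using 35 uM ATP for 1 h at room temperature, and luciferase-based Kinase-Glo Plus reports unconsumed ATP.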

[2] = Validation screen for small molecules that induce DNA re-replication in SW480 colon adenocarcinoma cells (AID 504364)
Outline: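 250 cells/well; compound pinned in; 48 hr, 37 C, 5% CO2; Hoechst added, 40 min; nuclear fluorescence imaged, 405 ex / 500-530 em; re-replication scored as increase in high-intensity nuclei.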

[3] = molecular target: Peptidyl-prolyl cis-trans isomerase NIMA-interacting 1 (Homo sapiens) (UniProt Q13526); assay: qHTS Validation Assay to Find Inhibitors of Pin1 (AID 504536; active means well fitted inhibition curve with a large enough effect in the polarisation, with a control signal flat, not every such curve was filed as active; the % refers to the polarisation)
Outline: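 Fluorescence polarization competition: compounds (titration) displace HiFluor-488-labeled Pin1-1b peptide from Pin1 (0.3 uM final) in pH 7.5 HEPES buffer with DTT, 10 min at room temperature; %Activity normalized to no-enzyme wells, curves fitted.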

[4] = molecular target: Ubiquitin carboxyl-terminal hydrolase 1 (Homo sapiens) (UniProt O94782); assay: Inhibitors of USP1/UAF1: Pilot qHTS (AID 504865);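 further: rhodamine fluorescence freed from ubiquitin-rhodamine substrate followed over time; top concentration of the series differs between compounds; nearly all actives have a fitted effect of over 35% in size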
Outline: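 Enzyme-free wells gave the negative control, while test wells held 1nM USP1/UAF1 preincubated with compound for 15 min at room temperature. Ub-Rho at 150nM final started the reaction, and fluorescence at 480/540 nm was recorded kinetically.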

[5] = qHTS for Inhibitors of ATXN expression: Validation of Cytotoxic Assay (AID 588349)
Outline: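 Read-out: ATP-based luminescence (CellTiter Glo) reflecting viability of HEK293 cells after 72 hr incubation at 37 degrees C with a concentration series of each compound.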

[6] = qHTS for Inhibitors of ATXN expression: Validation (AID 588378); further: series mostly up to about 57 µM; nearly all actives have a fitted effect of over 75% in size
Outline: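 After a 2 h attachment and 24 h compound incubation, HEK293-ATXN2-FFLuc wells are read for fluorescence at 405 nm excitation/525 nm emission as a viability measure, then for Bright-Glo luminescence reflecting ATXN2 expression.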

[7] = molecular target: Voltage-gated inwardly rectifying potassium channel KCNH2 (Homo sapiens) (UniProt Q12809); assay: qHTS Assay for Small Molecule Inhibitors of the Human hERG Channel Activity (AID 588834);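 further: top concentration of the series differs between compounds; lower thallium flux fluorescence means stronger hERG block; nearly all actives have a fitted effect of over 50% in size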
Outline: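 Blockade is seen as reduced FluxOR thallium-flux fluorescence in U2OS cells expressing hERG from a BacMam construct, in Opti-MEM with 2% FCS. Concentration-response data fitted to the Hill equation for AC50.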

[8] = molecular target: Glutaminase kidney isoform, mitochondrial (Homo sapiens) (UniProt O94925); assay: qHTS for Inhibitors of Glutaminase (GLS): LOPAC Validation (AID 624146);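 further: glutamate product detected by oxidase and peroxidase coupled Amplex red fluorescence gain; series mostly up to about 46 µM; nearly all actives have a fitted effect of over 60% in size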
Outline: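 Read-out is an Amplex red fluorescence increase coupled through glutamate oxidase and HRP, measured before and after 30 min room-temperature incubation. hKGA is in 45 mM KH2PO4 (pH 8.2) with 0.02% Tween-20; glutamine added as 1mM solution.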

[9] = qHTS of Trypanosoma Brucei Inhibitors: LOPAC Validation (AID 624147)
Outline: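 Screened from lowest to highest concentration, compounds were pinned into TbPYK/substrate mixtures, and ADP (130 uM final) was added. Plates sat at room temperature for 45 min prior to Kinase-Glo Plus detection by luminescence.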

[10] = molecular target: Glucagon-like peptide 1 receptor (Homo sapiens) (UniProt P43220); assay: qHTS of GLP-1 Receptor Agonists: LOPAC Validation (AID 624148);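 further: luminescence from a luciferase reporter switched on by cAMP; higher luminescence signal means agonism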
Outline: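 Agonism scored as increased luciferase luminescence driven by cAMP in HEK293 clones carrying GLP-1R. Cells settled 12 hours, received compound for 4-6 hr at 37 deg C, 5% CO2, and were read after 12 min detection reagent at RT.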

[11] = qHTS of Nrf2 Activators: LOPAC Validation (AID 624149)
Outline: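 Luminescence read-out of ARE-luciferase activation: AREc32_Fluc cells treated with compounds for 24 hr at 37 deg C, then lysed with Steady-Glo for 30 min at room temperature before reading.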

[12] = HTS Assay for Allosteric Antagonists of the Human D2 Dopamine Receptor: Hit Validation in HTRF (AID 624455);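 further: stable D1 dopamine receptor cell line scored for blocking the D1 response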
Outline: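 First, antagonism was screened by calcium flux in a force-coupled, inducible Hek293 Trex D2 line challenged with EC80 dopamine. Hits then went into an HTRF assay in cells stably expressing D1, testing inhibition of the D1 response.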

[13] = molecular target: Arylsulfatase A (Homo sapiens) (UniProt P15289); assay: qHTS screen for enhancers of Arylsulfatase A (ASA1): LOPAC Validation Assay (AID 720538)
Outline: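 Cell-based enhancement test: residual ASA activity in SV40-transformed I179S patient fibroblasts is measured by pNCS turnover (0.5mM final, 14h, room temperature) following 48h compound incubation; higher fluorescence indicates activation.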

[14] = qHTS for compounds that reverse cellular toxicity of Amyloid beta (A-beta) peptide in yeast: LOPAC Validation Assay (AID 720559)
Outline: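 Here, A-beta-toxic yeast grow with test compounds at 30 C for 48 hr before optical density at 600 nm is recorded; data are normalized against DMSO and the FeCl3-clioquinol control.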

[15] = qHTS for Activators of Parkin Expression: LOPAC Validation Assay (NLuc Reporter) (AID 720572)
Outline: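 Parkin promoter-driven FLuc/NLuc neuronal reporter cells; 24 h plating, 7-pt dose response, 24 h at 37 C/5% CO2; FLuc then NanoLuc reagent, 10 min each, luminescence; DMSO/positive control normalized.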

[16] = molecular target: T1, Hexokinase-4 (Homo sapiens) + Glucokinase regulatory protein (Homo sapiens) (UniProt P35557+Q14397); assay: qHTS assay for inhibitors of recombinant human GCK-GKRP interaction: Diaphorase-coupled assay (AID 743205)
Outline: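 Signal derives from resorufin generated by diaphorase, linked to GCK turnover of glucose (5 mM) and ATP (0.4 mM). Enzyme complex was added after a 20-minute compound preincubation and monitored for 30 minutes.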

[17] = molecular target: T1, Hexokinase-4 (Homo sapiens) + Glucokinase regulatory protein (Homo sapiens); assay: qHTS assay for inhibitors of recombinant human GCK-GKRP interaction: ADP-Glo assay (AID 743206)
Outline: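 GST-GCK and FLAG-GKRP (15 nM each in the dispensed mix, with 2 uM S6P) react with 0.4 mM ATP and 5 mM glucose (final) in Hepes pH 7.6 for 60 min at room temperature. ADP is measured by ADP-Glo luminescence.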

[18] = molecular target: T1, Hexokinase-4 (Homo sapiens) + Glucokinase regulatory protein (Homo sapiens); assay: qHTS assay for inhibitors of recombinant human GCK-GKRP interaction: HTRF assay (AID 743207)
Outline: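 Titration screening format: recombinant GST-GCK and FLAG-GKRP at 5 nM, S6P at 2 uM, labelled anti-tag antibodies, 60 min at RT, dual-wavelength HTRF readout.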

Measured: Potency

T1 sequence (P35557 whole entry, looked up): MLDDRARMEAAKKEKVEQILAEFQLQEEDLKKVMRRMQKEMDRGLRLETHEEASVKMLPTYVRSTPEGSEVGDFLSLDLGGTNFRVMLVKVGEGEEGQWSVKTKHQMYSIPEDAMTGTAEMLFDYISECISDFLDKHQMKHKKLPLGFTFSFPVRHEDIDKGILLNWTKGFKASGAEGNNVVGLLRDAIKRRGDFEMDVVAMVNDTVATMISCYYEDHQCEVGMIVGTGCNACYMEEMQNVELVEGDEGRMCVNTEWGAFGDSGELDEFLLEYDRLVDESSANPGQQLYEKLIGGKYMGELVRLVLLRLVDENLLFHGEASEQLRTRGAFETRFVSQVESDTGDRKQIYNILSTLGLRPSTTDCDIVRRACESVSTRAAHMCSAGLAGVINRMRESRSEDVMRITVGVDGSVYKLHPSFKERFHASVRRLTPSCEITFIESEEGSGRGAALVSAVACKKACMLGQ
T1 sequence (Q14397 whole entry, looked up): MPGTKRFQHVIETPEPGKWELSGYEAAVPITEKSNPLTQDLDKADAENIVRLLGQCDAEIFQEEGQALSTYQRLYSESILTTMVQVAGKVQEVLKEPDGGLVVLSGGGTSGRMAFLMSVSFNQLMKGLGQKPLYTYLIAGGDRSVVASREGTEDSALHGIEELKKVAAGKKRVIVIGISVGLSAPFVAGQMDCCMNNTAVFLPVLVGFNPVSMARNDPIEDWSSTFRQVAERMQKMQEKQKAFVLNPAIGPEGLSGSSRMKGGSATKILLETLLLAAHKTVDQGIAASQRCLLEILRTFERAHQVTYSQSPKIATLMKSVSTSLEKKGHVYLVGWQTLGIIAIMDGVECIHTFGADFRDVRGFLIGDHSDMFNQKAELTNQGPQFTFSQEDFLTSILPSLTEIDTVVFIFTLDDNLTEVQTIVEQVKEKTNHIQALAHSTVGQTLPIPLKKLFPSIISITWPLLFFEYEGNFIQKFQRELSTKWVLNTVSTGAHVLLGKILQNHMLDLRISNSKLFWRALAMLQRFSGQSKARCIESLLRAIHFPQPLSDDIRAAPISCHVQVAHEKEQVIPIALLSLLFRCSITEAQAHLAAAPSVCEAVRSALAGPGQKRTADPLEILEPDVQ
Chain of Peptidyl-prolyl cis-trans isomerase NIMA-interacting 1 (Homo sapiens) (Q13526 whole entry, looked up): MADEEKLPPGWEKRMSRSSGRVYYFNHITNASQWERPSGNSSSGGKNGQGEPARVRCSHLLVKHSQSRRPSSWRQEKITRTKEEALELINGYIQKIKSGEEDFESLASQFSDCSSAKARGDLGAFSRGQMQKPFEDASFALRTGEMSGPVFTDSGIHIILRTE
Chain of Voltage-gated inwardly rectifying potassium channel KCNH2 (Homo sapiens) (Q12809 whole entry, looked up): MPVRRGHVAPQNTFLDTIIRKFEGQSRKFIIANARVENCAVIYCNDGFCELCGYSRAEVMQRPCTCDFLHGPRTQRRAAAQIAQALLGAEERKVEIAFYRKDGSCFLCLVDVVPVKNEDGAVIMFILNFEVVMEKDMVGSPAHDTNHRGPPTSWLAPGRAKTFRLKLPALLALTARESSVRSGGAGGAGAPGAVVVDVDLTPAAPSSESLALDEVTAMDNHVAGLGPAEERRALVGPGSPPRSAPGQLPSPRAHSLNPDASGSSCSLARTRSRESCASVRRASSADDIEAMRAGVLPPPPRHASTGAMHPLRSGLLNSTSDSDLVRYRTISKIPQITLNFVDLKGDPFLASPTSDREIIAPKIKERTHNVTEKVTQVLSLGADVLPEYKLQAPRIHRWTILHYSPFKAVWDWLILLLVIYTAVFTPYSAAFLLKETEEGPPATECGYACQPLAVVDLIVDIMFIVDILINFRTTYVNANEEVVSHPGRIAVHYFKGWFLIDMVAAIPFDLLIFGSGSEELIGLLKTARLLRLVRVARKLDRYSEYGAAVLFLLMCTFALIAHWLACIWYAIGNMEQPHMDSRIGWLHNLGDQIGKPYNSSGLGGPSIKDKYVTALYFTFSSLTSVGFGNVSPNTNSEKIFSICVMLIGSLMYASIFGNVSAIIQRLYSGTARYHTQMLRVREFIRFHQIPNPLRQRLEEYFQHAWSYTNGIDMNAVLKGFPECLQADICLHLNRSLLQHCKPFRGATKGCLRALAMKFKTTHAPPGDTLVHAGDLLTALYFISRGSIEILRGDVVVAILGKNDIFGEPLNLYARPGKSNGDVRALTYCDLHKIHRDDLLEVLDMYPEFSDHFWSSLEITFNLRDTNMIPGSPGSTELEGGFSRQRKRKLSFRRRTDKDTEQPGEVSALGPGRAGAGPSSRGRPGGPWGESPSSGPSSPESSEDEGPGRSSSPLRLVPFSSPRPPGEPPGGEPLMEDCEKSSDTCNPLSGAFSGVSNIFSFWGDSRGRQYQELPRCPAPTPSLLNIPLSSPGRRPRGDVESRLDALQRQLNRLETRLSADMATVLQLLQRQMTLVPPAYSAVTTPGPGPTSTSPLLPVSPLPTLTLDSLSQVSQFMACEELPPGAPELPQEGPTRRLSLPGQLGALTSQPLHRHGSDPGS
Chain of Arylsulfatase A (Homo sapiens) (P15289 whole entry, looked up): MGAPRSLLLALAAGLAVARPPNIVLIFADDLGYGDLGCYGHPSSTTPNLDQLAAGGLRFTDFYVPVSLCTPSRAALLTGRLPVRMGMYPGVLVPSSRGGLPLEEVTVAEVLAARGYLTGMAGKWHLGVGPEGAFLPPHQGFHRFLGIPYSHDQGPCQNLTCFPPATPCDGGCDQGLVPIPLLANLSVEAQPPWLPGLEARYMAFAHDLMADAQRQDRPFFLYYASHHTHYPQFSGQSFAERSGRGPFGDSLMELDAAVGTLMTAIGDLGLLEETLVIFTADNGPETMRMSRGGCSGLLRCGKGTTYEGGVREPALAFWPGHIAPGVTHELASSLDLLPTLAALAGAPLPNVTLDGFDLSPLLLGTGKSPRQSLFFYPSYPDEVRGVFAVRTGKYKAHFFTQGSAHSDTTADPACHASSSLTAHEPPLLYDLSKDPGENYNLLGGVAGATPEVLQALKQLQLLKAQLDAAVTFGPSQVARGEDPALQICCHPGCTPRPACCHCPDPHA
Chain of Ubiquitin carboxyl-terminal hydrolase 1 (Homo sapiens) (O94782 whole entry, looked up): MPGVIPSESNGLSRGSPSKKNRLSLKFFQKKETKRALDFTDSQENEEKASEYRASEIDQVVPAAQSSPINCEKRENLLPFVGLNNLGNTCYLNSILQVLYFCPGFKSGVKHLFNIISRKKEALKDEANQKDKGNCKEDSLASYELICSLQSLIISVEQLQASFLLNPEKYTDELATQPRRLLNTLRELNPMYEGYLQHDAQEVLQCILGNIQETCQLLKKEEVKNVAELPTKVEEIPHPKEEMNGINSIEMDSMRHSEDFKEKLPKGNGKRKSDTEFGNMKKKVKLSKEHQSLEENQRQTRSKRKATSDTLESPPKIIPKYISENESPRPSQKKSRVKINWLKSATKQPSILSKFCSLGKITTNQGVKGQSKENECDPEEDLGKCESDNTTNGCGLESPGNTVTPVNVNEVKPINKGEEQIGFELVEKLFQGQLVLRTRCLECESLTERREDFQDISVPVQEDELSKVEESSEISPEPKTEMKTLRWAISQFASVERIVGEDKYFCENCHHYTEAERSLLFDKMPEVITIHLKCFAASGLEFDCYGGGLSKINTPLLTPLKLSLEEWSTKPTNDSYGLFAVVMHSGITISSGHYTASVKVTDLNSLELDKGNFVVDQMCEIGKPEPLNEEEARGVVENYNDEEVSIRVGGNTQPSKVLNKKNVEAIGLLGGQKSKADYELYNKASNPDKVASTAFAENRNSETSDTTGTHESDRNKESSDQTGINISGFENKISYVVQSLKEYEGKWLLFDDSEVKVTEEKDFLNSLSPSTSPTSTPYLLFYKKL
Chain of Galactokinase (Homo sapiens) (P51570 whole entry, looked up): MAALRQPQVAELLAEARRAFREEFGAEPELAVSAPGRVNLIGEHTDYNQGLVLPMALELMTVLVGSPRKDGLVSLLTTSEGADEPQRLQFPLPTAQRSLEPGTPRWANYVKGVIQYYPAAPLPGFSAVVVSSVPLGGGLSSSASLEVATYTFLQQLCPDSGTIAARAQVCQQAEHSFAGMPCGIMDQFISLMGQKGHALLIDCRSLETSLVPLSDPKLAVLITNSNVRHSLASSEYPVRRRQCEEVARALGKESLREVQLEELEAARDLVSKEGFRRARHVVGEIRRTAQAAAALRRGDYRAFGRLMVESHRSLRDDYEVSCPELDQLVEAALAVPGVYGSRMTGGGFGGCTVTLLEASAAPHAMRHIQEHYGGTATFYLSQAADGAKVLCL
Chain of Glutaminase kidney isoform, mitochondrial (Homo sapiens) (O94925 whole entry, looked up, canonical isoform): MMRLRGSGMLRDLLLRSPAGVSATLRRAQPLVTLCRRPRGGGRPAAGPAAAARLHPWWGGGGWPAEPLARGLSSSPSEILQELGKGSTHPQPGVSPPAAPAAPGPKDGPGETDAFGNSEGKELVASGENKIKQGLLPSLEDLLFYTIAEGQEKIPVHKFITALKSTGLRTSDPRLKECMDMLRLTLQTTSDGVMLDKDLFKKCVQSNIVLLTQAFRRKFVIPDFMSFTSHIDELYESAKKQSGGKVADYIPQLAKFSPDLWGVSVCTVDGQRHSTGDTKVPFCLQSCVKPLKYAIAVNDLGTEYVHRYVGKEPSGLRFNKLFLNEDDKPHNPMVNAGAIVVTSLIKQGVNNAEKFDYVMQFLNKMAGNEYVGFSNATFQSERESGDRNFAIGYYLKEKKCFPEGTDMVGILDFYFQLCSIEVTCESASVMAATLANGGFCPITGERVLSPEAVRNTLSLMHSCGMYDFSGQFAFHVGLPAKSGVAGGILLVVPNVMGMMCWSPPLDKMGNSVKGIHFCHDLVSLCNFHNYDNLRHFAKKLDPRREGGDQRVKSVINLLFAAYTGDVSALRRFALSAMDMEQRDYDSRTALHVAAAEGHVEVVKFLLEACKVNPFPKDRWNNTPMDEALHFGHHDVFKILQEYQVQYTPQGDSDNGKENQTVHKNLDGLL

Cc1cccc(/C=C/c2ccccc2)n1
inactive: [1] | [2] | [3] | [4] | [5] | [6] | [7] | [8] | [9] | [10] | [11] | [12] | [13] | [14] | [15] | [16] | [17] | [18]

— PubChem BioAssay (NCATS)
